Out of some 69,000 compounds screened, about 8,600 (12%) showed an effect of 50% or more. Only a selection was taken, and strong results are over-represented in it overall.

The test system of this assay is Plasmodium berghei. In words: Screen against P. berghei liver stage (PbLuc), transformed with Luciferase, at 10uM. The format is functional, HepG2. Conditions: tested at 10 uM.
Take `Cc1cc(C(=O)NC2CCN(c3nnc(C)c(C)c3C#N)CC2)no1`: the INHIBITION is listed as 3.87%. Then `Nc1cc(-c2c[nH]nc2C2CCN(C(=O)C3CCCC3)C2)ccn1` (stereo not drawn), with 31.75%; and `Cc1cccc(N2CCN(C(=O)CCc3c(C)noc3Cl)CC2)c1`, with 45.7%; and `CS(=O)(=O)N1CCCC12CCCN(C(=O)c1ccc3c(c1)OCO3)C2` (stereo not drawn), with -1.15%.

Regarding `Cc1ccsc1-c1nc(CN(C)Cc2noc(C(C)C)n2)c(C)o1`, the INHIBITION came to 30%. Then `O=C(NCC1CCCCC1)NC1CCCc2c1cnn2CCO` (stereo not drawn), with 55.1%; and `CCN(C)S(=O)(=O)N(CC)Cc1cccc(-c2ccncc2)c1`, with 58.3%; and `O=C(NCCCO)c1nnsc1-c1ccccc1`, with 46.6%.

Regarding `COc1cc(C2SCC(=O)Nc3ccsc32)cc(OC)c1O` (stereo not drawn), the INHIBITION amounted to 43.7%. Then `O=C(O)c1ccnc(SCc2ccccc2)c1`, with 13.5%; and `Cn1cccc1CN1CCC2(CC1)CN(c1ccccc1)C(=O)CO2`, with -19.5%. As for `Cc1noc(C)c1CN1CCCC2(C1)CN(Cc1nccn1C)CCO2` (stereo not drawn), the INHIBITION turned out to be 10%. Then `Cc1ccc(O)c(CN2CCc3nc(-c4cccnc4)nc(O)c3C2)c1`, with 32.8%; and `CC(C)(C)c1ccc(CN2C[C@H]3CC(O)C[C@H]3C2)c(OCC(N)=O)c1` (stereo partly drawn), with -2.85%; and `Cc1nn(C)c(C)c1CC(=O)NCc1ccnc(N2CCOCC2)c1`, with -34%. Then `COc1ccc(OCCNC(=O)N2CCS(=O)(=O)CC2)cc1`, with -16.35%; and `COc1ccc(NS(=O)(=O)c2cnc(NC(C)=O)s2)cc1`, with 50.7%; and `CC(C)c1sc(Cl)nc1C(=O)N1CCN(c2ccccc2)CC1`, with -1.23%. Take `Cc1ccc(NC(=O)C2CSCN2C(=O)c2cnsn2)c(C)c1` (stereo not drawn): the INHIBITION was -50.6%. Then `c1cnc(N2CCO[C@H]3CN(Cc4ccsc4)C[C@H]32)nc1`, with 42.7%. Then `CCc1nnc(CNC2CCCN(Cc3noc(C4CC4)n3)C2)o1` (stereo not drawn), with -16%; and `O=C(c1cnccn1)N1CCC2(CCN(Cc3ccsc3)CC2)CC1`, with 16.4%; and `O=C1[C@@H]2CN(c3ncc(Cl)cc3F)C[C@]2(C(=O)O)CN1CC1CC1`, with -5.19%.

With `CN1CCCC1CCn1ccnc1-c1ccc2ccccc2n1` (stereo not drawn), the INHIBITION came out at 72.3%. As for `CC(=O)N1CCc2[nH]cnc2C12CCN(C(=O)Cc1cccs1)CC2`, the INHIBITION is on record as 61.5%. Then `COC(=O)NCC(=O)N(C)Cc1csc(-c2cccs2)n1`, with 49.2%; and `COc1ccc(C(=O)NS(=O)(=O)c2cncc(Br)c2)c(OC)c1`, with 29.4%.

As to `CN1CCN(C(=O)c2cccc(CN3CCOCC3)c2)CC1`, the INHIBITION was determined as 22.3%. Then `CCN(Cc1cccc2c1OCCO2)C(=O)NC(C)(C)C`, with 51.1%; and `Fc1ccc(Cc2cccc(C3CCN(C4CCOCC4)CC3)n2)cc1`, with 72.3%. Then `CCc1noc(CN2CCN(C(=O)COC)CC2)n1`, with 25.6%; and `CN(CC1CC1)c1ccc2ccc(C(=O)NC3CCCCC3)cn12`, with 0.112%. Regarding `Cc1nsc(N2CCN(CC(=O)N(C3CC3)C(C)C3CC3)CC2)n1` (stereo not drawn), the INHIBITION is reported as 22.6%. Then `CN(C)Cc1nn(C)c2c1CCN(C(=O)c1cnccn1)C2`, with -43.1%; and `Cc1ccoc1C(=O)NC1CCN(Cc2csc3c(F)cccc23)CC1`, with 87.4%. Then `CCc1sc(-c2nnc(CNCCn3cc(C)cn3)o2)cc1C`, with 30.8%.

Take `O=S(=O)(CCN1CCN(c2ccccc2O)CC1)c1ccc(Br)cc1`: the INHIBITION was 18.9%. Then `OC(CNC1CCSCC1)c1cccc(OCc2ccccc2)c1` (stereo not drawn), with 44.5%; and `c1cc(CN2CCO[C@H]3[C@H](OCCN4CCCC4)CC[C@@H]32)ccn1`, with 38.2%; and `Cc1cnc(-c2nc(O)c3c(n2)CN(C(=O)C2CCCO2)CC3)cn1` (stereo not drawn), with 9.05%. Then `CCS(=O)(=O)N1CCc2ccc(NC(=O)NCc3ccccc3)cc21`, with -23.5%; and `O=C1CC(c2ccncc2)C2(CCN(C(=O)c3ccc[nH]3)CC2)N1` (stereo not drawn), with 33.5%. Then `Cc1ccc(NC2CCN(C(=O)c3ccco3)CC2)nn1`, with -17%; and `COc1ccc(Oc2ncccc2NC(=O)N2CCOCC2)cc1`, with 55.5%; and `O=C(Nc1cnn(Cc2ccc(F)cc2Cl)c1)C1CC1`, with -10.8%.

On to `CC(=O)N1CCC(c2nc3ccc(-c4ccnn4C)cn3n2)CC1`, for which the INHIBITION is 38.2%.

With `CC(=O)c1ccc(S(=O)(=O)NCC2CCN(c3cnccn3)CC2)cc1`, the INHIBITION is listed as 35%.

Consider `O=C(c1ccco1)N1CCC2(CCCN(c3ncc(F)cn3)C2)C1` (stereo not drawn), for which the INHIBITION was 43%.

Take `c1ccc(C2CCCN(c3cncc(-n4cccn4)n3)CC2)cc1` (stereo not drawn): the INHIBITION is listed as 90.2%. Then `Cc1cccc(CN(C(=O)CS(C)(=O)=O)C(C)C)c1`, with -12.9%; and `O=C1NC2(CCN(C(=O)c3ccnnc3)CC2)CC1c1ccccc1` (stereo not drawn), with -16.9%; and `CC(c1ccccc1)N(C)C(=O)Cn1cc(NC(=O)C(C)(C)C)cn1` (stereo not drawn), with -41.1%. Then `COCc1cccc(S(=O)(=O)NCc2cnn(C)c2C)c1`, with -25.8%.

Values taken from ChEMBL document CHEMBL4513216, “Probing the Open Global Health Chemical Diversity Library for Multistage-Active Starting Points for Next-Generation Antimalarials” (ACS Infect Dis, 2020).
